Data from PubChem BioAssay.
Some of the results follow. Calls of active or inactive are those of the source.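 How the source made its calls, unless noted: active means GFP response above 150% of the DMSO level; inconclusive means fewer than 70 events counted for a yeast strain; inactive means the rest.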

What was measured:
[1] = hit retest on RPL19A-GFP reporter strain – cell-based, S. cerevisiae, flow cytometry, cherry picks, mother/daughter gates, confirmation (AID 2270;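 active means GFP response below 50% of the DMSO control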); conditions: 3 h, at 10 µM, stronger effect = lower value, 100 = same GFP as DMSO wells
[2] = yeast TOR pathway reporter LAP4-GFP change – cell-based, cherry picks, flow cytometry, mother/daughter gates, confirmation (AID 2271;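 active means GFP response above 150% of the DMSO control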;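 further: ratio of sample to DMSO plate mean so 100% equals DMSO level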); conditions: S. cerevisiae LAP4-GFP strain, 3 h, at 10 µM, stronger effect = higher value, 100 means same as DMSO control
[3] = TOR pathway reporter MEP2-GFP, retest of hits – S. cerevisiae, flow cytometry GFP, cherry picks, confirmation (AID 2272;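 active means GFP response above 150% of the DMSO control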;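 further: ratio of well signal to plate DMSO mean so 100% equals DMSO level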); conditions: S. cerevisiae MEP2-GFP strain, 3 h, at 10 µM, stronger effect = higher value
[4] = yeast AGP1-GFP fluorescence change, single-dose – cell-based, flow cytometry, S. cerevisiae, cherry picks, confirmation (AID 2273);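 further: median GFP channel fluorescence over the whole cell population gate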; conditions: S. cerevisiae AGP1-GFP strain, 3 h, at 10 µM
[5] = TOR pathway CIT2 reporter hit retest – S. cerevisiae, GFP fusion, cherry picks, mother/daughter gates, confirmation (AID 2274); conditions: S. cerevisiae CIT2-GFP strain, flow cytometry, 3 h, at 10 µM, stronger effect = higher value
[6] = green-channel fluorescence artefact in S. cerevisiae – s288c strain, artefact control for yeast TOR pathway GFP screen, dose response (AID 2757;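 active means fluorescence span over the dose series, or activity score, above about 33, limit read from the data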;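 further: thousands of bead-calibrated equivalent soluble fluorophore molecules from median cell fluorescence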); conditions: 520 nm autofluorescence, flow cytometry, 3 h, at 33 µM, stronger effect = higher value, zero means same as solvent-only cells
[7] = measured here: daughter cell gate response
[8] = measured here: mother cell gate response
[9] = measured here: daughter cell gate
[10] = measured here: mother cell gate

SMILES | GFP response vs DMSO [1] | GFP response relative to DMSO [2] | GFP response relative to DMSO [2, 7] | GFP response relative to DMSO [2, 8] | GFP response vs DMSO [3] | GFP response, % of DMSO [4] | GFP response, % of DMSO [5] | GFP response, % of DMSO [5, 9] | GFP response, % of DMSO [5, 10] | GFP response vs DMSO [1, 9] | GFP response vs DMSO [1, 10] | fluorescence change (kMESF span) [6]
CCC(=O)Nc1ccc(NC(=O)c2cc3ccccc3o2)c(OC)c1 | 100% (inactive) | 94.4% (inactive) | 95.9% | 96.2% | 101% (inactive) | 100% (inactive) | 94.4% (inactive) | 95.6% | 88.2% | – | – | –
Cc1c(/C=N/Nc2ccc(C(=O)O)cc2)c2ccccc2n1C | 96.2% (inactive) | 105% (inactive) | – | – | 103% (inactive) | 95.5% (inactive) | 91.7% (inactive) | 81.6% | 82.6% | 91.3% | 95.8% | –
Cc1ccc(C2CCN(C(=S)Nc3cccc(Cl)c3)C2)cc1 (stereo unspecified) | 96.2% (inactive) | 119% (inactive) | – | – | 97.5% (inactive) | 93.2% (inactive) | 92.1% (inactive) | 90.9% | 95.6% | 95.7% | 97.4% | –
Cc1ccc(-c2nn(C(C)(C)C)c3ncnc(N)c23)cc1 | 46.7% (active) | 175% (active) | – | – | 116% (inactive) | 95.7% (inactive) | 45.8% (inactive) | 62.1% | 43.5% | 43.7% | 46.7% | -0.9 (inactive)
Cc1ccc(/C=C/c2ccc(N(C)C)cc2)[n+](C)c1 | 101% (inactive) | 119% (inactive) | – | – | 133% (inactive) | 103% (inactive) | 121% (inactive) | 121% | 110% | 94.2% | 93.8% | –
CCCc1ccc(OCC(=O)NNC(=S)NC(=O)c2ccco2)cc1 | 111% (inactive) | 259% (active) | – | 226% | 139% (inactive) | 123% (inactive) | 112% (inactive) | 85.2% | 99.3% | – | 97.1% | 9.67 (inactive)
CCN(CC)c1ccc2cc(C(=O)O)c(=O)oc2c1 | 95.1% (inactive) | 126% (inactive) | – | – | 110% (inactive) | 105% (inactive) | 94.4% (inactive) | – | – | 89.9% | 94.2% | –
O=C1C=C(c2ccc(Cl)cc2)C(=O)N1Nc1ccccc1 | 61.9% (inactive) | 96.2% (inactive) | – | 81.9% | 113% (inactive) | 102% (inactive) | 66.5% (inactive) | 99.7% | 53.7% | 89.1% | 51.9% | 0.3 (inactive)
O=C(c1cccc(COc2ccc(Cl)cc2Cl)c1)N1CCN(c2ccccn2)CC1 | 80% (inactive) | 114% (inactive) | 107% | 117% | 103% (inactive) | 86.6% (inactive) | 95.9% (inactive) | 90.2% | 95.6% | 83.6% | – | –
COc1ccccc1C1C2=C(CC(C)(C)CC2=O)N(CC(=O)O)C2=C1C(=O)CC(C)(C)C2 | 102% (inactive) | 105% (inactive) | – | – | 133% (inactive) | 98.9% (inactive) | 117% (inactive) | 118% | 107% | 93% | 94% | –
Cc1cccc(CS(=O)(=O)c2ncc(Cl)c(C(=O)Nc3nnc(C(C)C)s3)n2)c1 | 96.7% (inactive) | 106% (inactive) | 108% | 105% | 99.3% (inactive) | 102% (inactive) | 103% (inactive) | 99.3% | 104% | – | – | –
CC1=C/C(=N\OS(=O)(=O)c2ccccc2)C(C)=CC1=O | 79.2% (inactive) | 262% (active) | 136% | 243% | 118% (inactive) | 108% (inactive) | 98.8% (inactive) | 117% | 88.2% | – | 66.3% | –
Cc1nn2c(NCc3ccccn3)c3c(nc2c1-c1ccccc1)CCC3 | 106% (inactive) | 132% (inactive) | – | 114% | 120% (inactive) | 103% (inactive) | 100% (inactive) | 95.8% | 85.9% | 85.7% | 93.7% | –
CCOC(=O)c1cc(-c2ccc(/C=C3/C(=O)NC(=O)C(C#N)=C3C)o2)ccc1Cl | 67.6% (inactive) | 240% (active) | 141% | 231% | 160% (inactive) | 104% (inactive) | 118% (inactive) | 103% | 101% | – | 55.4% | –
Cc1ccc(N2C(=O)C3C4C=CC(CNC(=S)Nc5cccc(Cl)c5)(O4)C3C2=O)cc1 (stereo unspecified) | 101% (inactive) | 97% (inactive) | 99.1% | 97.3% | 101% (inactive) | 98.4% (inactive) | 97.3% (inactive) | 99.2% | 89.5% | – | – | –
CCOC(=O)C(C(=O)OCC)C(C(=O)OCC)N1CCOCC1 (stereo unspecified) | 74.1% (inactive) | 182% (active) | 158% | 165% | 108% (inactive) | 90.2% (inactive) | 86.1% (inactive) | 105% | 72.5% | – | 61.4% | –
